For 108 sequences, z-score results are on record in PubChem BioAssay AID1508600 (Functional Genomics Laboratory (NCATS/FGL), 2020).

About 3,700 (7%) of roughly 53,000 sequences were called active.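 The calls were made as follows: active = gene knockdowns whose robust z-score for IL-1 alpha signal is at least 2 or at most -2, so actives lie on both sides; inactive = the rest.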 The sample as a whole holds a higher share of actives than the screen did.

A short description of this experiment: Components of the Cytosolic LPS Sensing Pathway: Gene Identification via Genome-wide siRNA Screen.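 Also: robust z of the log signal after scaling to non-targeting control siRNA wells of the plate.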 The settings on record: RAW264.7 macrophages, IL-1a HTRF, actives lie on both sides, screened at 100 nM (by protocol), cells primed 5 h with Pam3CSK4 first. The essentials: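 IL-1a HTRF of supernatants after 24 hour LipidA transfection of Pam3CSK4-primed (5 hours) RAW264.7 cells, 48h post-siRNA transfection (100 nM). Scores: percent of plate negative-control median, then log-based robust z-score.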
For orientation: TR-FRET usually uses a lanthanide donor and a delayed reading to cut background.
In the case of GCAGAUAGAAGACUGGAAUTT against 1700024G13Rik, the z-score was 0.424 (inactive). To GGUCUUUAUCUACCAUGGGTT against Itga7 belongs -1.29 (inactive); to GGAUCACUGACUUUGAAUUTT against Mob2, -0.654 (inactive); to GGCUUUCAAGACACUUCUUTT against Ccl6, -1.6 (inactive). To GGCGAUUUACAACUUUGGATT against H2aw belongs 0.0941 (inactive); to ACUUCGUAAAAGAGCACAATT against Platr25, 1.02 (inactive); to GGUUGUCUGGAAUUUCCAUTT against Immp2l, 3.81 (active). On to GGAUUUCGGCUUUUUGAACTT against Bcas1, for which the z-score is 0.531 (inactive). With “GGACACAACAAGUCUUAUGTT against Prg2”, the z-score was -0.876 (inactive).

Take GCUAAUAAUGGUCAAAGCCTT against Prrt3: the z-score is -0.963 (inactive). Turning to GGUGGUAAUUUUUCUCAGATT against Agxt2, the z-score is -1.74 (inactive).

For GGCCUAGACAUACAUGAAATT against Bnip3l, the z-score was 2.93 (active). Next, GCUCAUAAUUACAUCACCATT against H3c15: -1.22 (inactive); GGAGAAAAAUCCUACCGACTT against Zmym5: 0.56 (inactive). For the sequence “CCGUCAUCUACACCUAUUUTT against Olfr525”, the z-score was 0.102 (inactive). On to GGGAAAUGAGUUUCUACCGTT against Ebna1bp2, for which the z-score is -0.891 (inactive). Turning to GGAGAUCCGAGUGAGGAAUTT against Eif3b, the z-score is 2.91 (active).

For GGAUGAAGAGCAUAACAGUTT against Sft2d2, the z-score was -0.95 (inactive).

With GCUCCUUGGGCGAUUUCAGTT against Aggf1, the z-score was 0.265 (inactive).

GCCUGUUCUCAAGACUGACTT against Sema4a: the z-score was 2.06 (active). To CCCAAGCAACCCUUAUCAATT against Mcee belongs -0.315 (inactive). To GGCAGUGAAGAGAAGAAGUTT against Trub2 belongs -0.835 (inactive); to GGUCUUGGUCCCUGAGAAATT against Ddit4l, 0.23 (inactive).

Regarding GGAGACUGUGGAUUUAAUUTT against Sult1a1, the z-score is 2.07 (active). Next, GGCCGUGUUAUCCAGAUUGTT against Prkcd: 1.43 (inactive); CCAAAUGUAACUGGUGUAATT against Aif1l: -0.69 (inactive); CCCACUUGCUGAAAAUUGUTT against Ankib1: -0.338 (inactive). To GGAACCAAUCAGUUGGUUATT against Taf7 belongs 0.395 (inactive). Next, GGAAUUAGUCUCCAAAUAUTT against Sh2d1b1: 0.604 (inactive). Take GGGUUUCAACCGUCACCUGTT against Pygl: the z-score was -1.89 (inactive). To GGGAAUACGGAACCUUCUUTT against Olfr683 belongs 2.04 (active). For CCCUAUGAGCAAAUCACAUTT against Ppp3cc, the z-score was -0.499 (inactive). As for GCAACUCUGAGGUUGCUAGTT against Pgam1, the z-score is -0.12 (inactive).

GGGCAUUAAGACAAAGAGUTT against Fam3c: the z-score was 0.769 (inactive). Take CCCACAGAAUCACUCCAAGTT against Utp14a: the z-score was -0.211 (inactive).

As for GGGCAUCAUGAAACUAUGUTT against Kbtbd4, the z-score was -2.59 (active).

Turning to GCCUUUGCACAGUUUGGACTT against BC002059, the z-score is -1.13 (inactive). Next, GGAAUUUCAUGGCAAGGGUTT against Fmc1: 0.652 (inactive); GGUUGACACUCUGAGGGAATT against Pld2: -0.175 (inactive). To CCAUUUUUACCUACAUCCATT against Olfr452 belongs 2.43 (active). Next, GGUGUAUUAAAAUGUCAGUTT against Marveld2: 1.92 (inactive). Regarding GCCUUGUUUAUAUGCCCAATT against Olfr592, the z-score was 0.0232 (inactive). Take GGGACAAUCAACACAAAAUTT against Ythdf3: the z-score was 0.172 (inactive).

For the sequence GGUUUGAGAGUGGUAAUCUTT against Agbl3, the z-score is 2.17 (active). As to GGUCAAAAUAGAAGGAGUATT against Klhl4, the z-score was 0.124 (inactive). To CGUGAUCCCACAGAUGUAGTT against Csrp3 belongs -0.649 (inactive); to GGACCUCACAAGUGUUUAUTT against Pola1, -0.837 (inactive); to GGACAAUGAGAUUCUUCUCTT against Mptx1, -1.58 (inactive). Next, GCCAUCAACAGCAUUUACATT against Glt8d2: -0.455 (inactive); CCAACCUCCCAUUCUGAAUTT against Ttc22: 1.71 (inactive); CGUGAUGAAUGAGAAUAACTT against Maea: 0.584 (inactive).

In the case of GCGAGGAGAGUGUGUUUUCTT against Bop1, the z-score was 2.08 (active).

For GGUGAAGAUUGACAAGAAATT against Spout1, the z-score is 0.254 (inactive).

“GGAGAAACCAGCUAAAGGATT against Car9”: the z-score is -0.235 (inactive).

In the case of GGCGGAUCUCUUGAGUGUUTT against Glyctk, the z-score was 0.213 (inactive). To GGCACUUGAAUUUCUAAGUTT against Cbx5 belongs 0.0672 (inactive); to GCCCUGCACCAGAAAAACATT against Stk40, -0.662 (inactive). Next, “CCAUCAGUAUUCACAACAATT against Usp42”: -3.12 (active). Turning to CCAUUAUGGGAGGAAGAUUTT against Clvs2, the z-score was 0.969 (inactive).

For the sequence CCUAUUUGUAGGUGAUGUUTT against B3gnt7, the z-score is -0.445 (inactive). Next, GGAAGCUGCACGGCAACUUTT against Btn2a2: -0.132 (inactive).

With CGUACAUCAGAAUGUUAAUTT against Fkbp4, the z-score was 1.46 (inactive). To GCUCAGUUUCUCAUGAAACTT against Tespa1 belongs 0.206 (inactive); to GGGUGACCUAAUCCAGUGUTT against Neurog3, 2.5 (active).

For the sequence GGAGACAUGGACCAUGGCUTT against Mapt, the z-score is 0.37 (inactive). Next, GGUGCAAGUUUUGGUGGGATT against Etfbkmt: 0.35 (inactive). Next, GGUUUUUCUAAGAGAACGGTT against Rnft1: -0.558 (inactive). To GCUUAAUAAUUUCAUCCAGTT against Brms1l belongs 2.44 (active); to GGCUUUCCUUACCAUAUAUTT against Trim7, -0.675 (inactive). For GGAGCUAGCCAACUUCGAUTT against Lsr, the z-score was -0.182 (inactive). Next, GGAGAAAGCCAAAUUUAACTT against Slc17a6: 0.103 (inactive); GGAAAAGAAGUUUAAACGGTT against Svs6: -0.413 (inactive); GGUCAUUGAGCUGAUGGACTT against Elovl1: 4.34 (active). To GGAGAUGCUGUUCUUUCCGTT against Casc3 belongs -1.18 (inactive); to GCUCCGGAACAGAUAAAACTT against Kat14, -0.485 (inactive); to GGACGAGAACGAUAAUUACTT against Dsc2, 0.335 (inactive). Regarding GGUGCUCCACAACACCUAUTT against 2510039O18Rik, the z-score was 2.05 (active). Next, GGCUGCUUUACUGAAGUAATT against C2cd6: 1.29 (inactive).

For the sequence GGUUAAAGUUAAAUCUGUCTT against C6, the z-score was -2.35 (active). Next, CGGAGUCUUCUUCUCACCUTT against A630001O12Rik: -2.82 (active); GGGUGUGACGAUUCUCACCTT against Olfr800: 0.705 (inactive). Next, GGCCAAAAGUAUGAAAGUATT against Tspan1: 0.45 (inactive). Turning to CGCUACGACUAGAGUUUGCTT against Rbpms, the z-score was 2.36 (active). GGACCGCUACUAUUCAGGATT against Myh10: the z-score was 0.93 (inactive). Next, GGAAGACUACAUAAGAGACTT against Cxcl9: 0.103 (inactive). With GGCUUUAGUUGUCUUUUAUTT against Cxcr1, the z-score was 0.609 (inactive).

For the sequence GCUUUACUAUGUGAGAAAUTT against Ryk, the z-score is -1.89 (inactive). To GCACAAUGACGCACUUACCTT against Pik3r2 belongs 0.693 (inactive). With CGGAAAAUUUGUUCCUGACTT against Rbm12b2, the z-score was 1.44 (inactive). As to GCCAUAACCUACAUUGUCATT against Loxhd1, the z-score is -2.86 (active). To GCAUCAAUUGUCAGGAAAUTT against Rev3l belongs 0.807 (inactive); to GCAAAUUAAGCACUGUAAGTT against Dennd1b, 0.379 (inactive).

In the case of GGACUCAAGAGAAAUUCAATT against Nod2, the z-score is 2.19 (active). Consider GCCUAUUCACCAAAUCACATT against Frrs1, for which the z-score was 0.408 (inactive). As to GGACAAAAACAAACAUGAGTT against Vwa3a, the z-score was -0.665 (inactive). Take GGAAACUUCCCUUCCUAACTT against Snrpc: the z-score was -0.397 (inactive). As to GGUAAAGAUCCAGUGCCGCTT against Tbc1d10c, the z-score was -1.02 (inactive). To GGUCUGUGCAAGCAAAUCGTT against Cacng2 belongs -0.153 (inactive); to “GGGUUUUCUUGUGUGAAAATT against Pomp”, -2.93 (active); to CCAGAAUGUCACUGCCAGUTT against Zfy1, 1.34 (inactive). To GCAAAGUUCACCUAAUUGGTT against Lipc belongs -1.03 (inactive); to GGACAUUAGGAAAUUAGAUTT against Ppp3cc, -0.404 (inactive). To GGAAGAACACAAGUGUUUUTT against Trem3 belongs -0.626 (inactive); to CCUCUCAGAUUUUCACAUATT against Zfp599, 1.36 (inactive); to GGAGUUCAAGACGGAGAAGTT against Gpr27, 0.000428 (inactive). Consider GGGAUCUGGAUGAGGUCAATT against Tcf7l1, for which the z-score was 3.02 (active). Turning to CGCAGGACUAUAAACUGAATT against Ptdss2, the z-score is 0.954 (inactive). To GGAGGGUACUCACAGGAAATT against Olfr411 belongs -2.05 (active).
